Source: PubChem BioAssay
Activity calls are given as the source filed them.

Experiments:
[1] = compound effects on differentiated 3T3-L1 adipocyte viability – cell-based, 3T3-L1 adipocytes, calcein-AM fluorescence, 48 h, basal, profiling panel (AID 1163); settings: 3T3-L1 adipocytes viability, higher = more signal
[2] = compound effects on hepatocellular carcinoma cell viability – HepG2, calcein-AM fluorescence, 48 h, basal, profiling panel (AID 1164); settings: higher = more signal
[3] = compound effects on multiple myeloma cell viability – MM1S, calcein-AM fluorescence, 48 h, basal, profiling panel (AID 1165); settings: higher = more signal;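 note: viability of MM1S multiple myeloma cells under basal unstimulated conditions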
[4] = calcein-AM signal in unstimulated myeloma cells – cell-based, calcein-AM fluorescence, 48 h, PK04 Diversity Set, profiling panel (AID 1166); settings: RPMI8226 myeloma viability, higher = more signal;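 note: cells grown under basal conditions without added stimulus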
[5] = JC-1 mitochondrial signal, unstimulated HepG2 cells – cell-based, JC-1 fluorescence, 24 h, 100 nL compound, profiling panel (AID 1167); settings: HepG2 mitochondrial potential, higher = more signal
[6] = JC-1 mitochondrial signal, unstimulated adipocytes – cell-based, JC-1 fluorescence, 3T3-L1 adipocytes, 24 h, 100 nL compound, profiling panel (AID 1168); settings: JC-1 mitochondrial fluorescence, higher = more signal, called active from +8 up or from −8 down
[7] = JC-1 mitochondrial signal, unstimulated myeloma cells – cell-based, JC-1 fluorescence, RPMI8226, 24 h, 100 nL compound, profiling panel (AID 1169); settings: JC-1 mitochondrial potential fluorescence, higher = more signal
[8] = JC-1 mitochondrial signal, unstimulated MM1S myeloma – cell-based, JC-1 fluorescence, 24 h, 100 nL compound, profiling panel (AID 1170); settings: MM1S mitochondrial potential, higher = more signal
[9] = resazurin metabolic signal in A549 cells – cell-based, resazurin fluorescence, 24 h, PK04 Diversity Set, profiling panel (AID 1171); settings: A549 viability, higher = more signal, called active from +8 up or from −8 down
[10] = resazurin metabolic signal in HepG2 cells – cell-based, resazurin fluorescence, 24 h, PK04 Diversity Set, profiling panel (AID 1172); settings: HepG2 viability, higher = more signal
[11] = budding yeast growth changes without added modifier – OD600, strain BY4716, 24 h, basal condition, primary screen (AID 1173); settings: S. cerevisiae BY4716 growth, OD600, 24 h; higher = more signal, called active from +8 up or from −8 down
[12] = viability profiling in MM1S myeloma cells – cell-based, resazurin fluorescence, basal, 24 h, PK04 Diversity Set, profiling panel (AID 1174); settings: higher = more signal, called active from +8 up or from −8 down
[13] = target: Dihydroorotate dehydrogenase (quinone), mitochondrial (Plasmodium falciparum (isolate 3D7)) (UniProt Q08210); test: inhibition of P. falciparum DHODH – biochemical, C-terminal His tag, absorbance 600 nm, primary screen (AID 1175); settings: PfDHODH enzyme, DCIP absorbance 600 nm; higher = more signal, called active from +8 up or from −8 down;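 note: recombinant parasite enzyme with a five histidine tag at its C terminus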
[14] = growth modulation of vineyard yeast isolate – strain RM11-1a, OD600, basal, 24 h, primary screen (AID 1177);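 note: cultures grown under basal conditions with no added stressor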; settings: S. cerevisiae RM11-1a growth, OD600, 24 h; higher = more signal, called active from +8 up or from −8 down
[15] = growth of efflux-deficient E. coli DRC39 – strain DRC39, OD650, 24 h, E. coli filamentation inducers, primary screen (AID 1178);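 note: growth measured as culture turbidity by optical density at 650 nm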; settings: E. coli DRC39 acrAB, higher = more signal, called active from +8 up or from −8 down
[16] = growth of efflux-deficient E. coli DRC39 – strain DRC39, OD650, 48 h, E. coli filamentation inducers, primary screen (AID 1179);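 note: screen aims at cell division blockers that make cells filament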; settings: E. coli DRC39 delta-acrAB growth, higher = more signal, called active from +8 up or from −8 down
[17] = viability profiling in RPMI8226 myeloma cells – cell-based, resazurin fluorescence, basal, 24 h, PK04 Diversity Set, profiling panel (AID 1180); settings: higher = more signal;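 note: RPMI8826 multiple myeloma cell line at 5000 cells per well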
[18] = target: E3 ubiquitin-protein ligase XIAP (Homo sapiens) (UniProt P98170); test: small molecules binding XIAP protein – biophysical, small-molecule microarray, fluorescence 635 nm, primary screen (AID 1181); settings: higher = more signal;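 note: score merges 667 nm emission and signal to noise over triplicate slides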
[19] = tested on: XIP peptide (Xip251-270) binding; test: XIP fragment 251-270 binding compounds – biochemical, small-molecule microarray, fluorescence 635/667 nm, 0.1 µg/mL protein, primary screen (AID 1182); settings: fluorescent protein binding, 635 nm, higher = more signal, called active from +8 up or from −8 down
[20] = tested on: XIP peptide (Xip251-270); test: compounds binding XIP fragment 251-270 – biochemical, small-molecule microarray, fluorescence 635/667 nm, 0.5 µg/mL protein, primary screen (AID 1183); settings: fluorescence 635 nm, higher = more signal

Sequence of Dihydroorotate dehydrogenase (quinone), mitochondrial (Plasmodium falciparum (isolate 3D7)) (Q08210 whole entry, looked up): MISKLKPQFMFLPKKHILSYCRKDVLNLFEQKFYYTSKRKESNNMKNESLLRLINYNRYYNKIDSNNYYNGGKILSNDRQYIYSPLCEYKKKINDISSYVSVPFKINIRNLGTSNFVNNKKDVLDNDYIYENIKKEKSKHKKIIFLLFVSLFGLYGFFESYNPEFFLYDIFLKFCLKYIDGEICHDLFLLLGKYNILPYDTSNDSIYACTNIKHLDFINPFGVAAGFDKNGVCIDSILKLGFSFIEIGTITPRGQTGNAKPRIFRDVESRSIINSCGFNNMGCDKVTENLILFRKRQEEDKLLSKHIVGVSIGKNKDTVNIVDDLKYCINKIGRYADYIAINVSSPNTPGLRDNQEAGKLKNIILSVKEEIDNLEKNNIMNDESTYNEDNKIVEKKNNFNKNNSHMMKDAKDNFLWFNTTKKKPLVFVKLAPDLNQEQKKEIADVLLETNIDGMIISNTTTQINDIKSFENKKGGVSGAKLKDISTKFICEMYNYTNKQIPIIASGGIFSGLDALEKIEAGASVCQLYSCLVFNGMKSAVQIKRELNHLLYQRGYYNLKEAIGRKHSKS
Sequence of E3 ubiquitin-protein ligase XIAP (Homo sapiens) (P98170 whole entry, looked up, the tested form may be a part): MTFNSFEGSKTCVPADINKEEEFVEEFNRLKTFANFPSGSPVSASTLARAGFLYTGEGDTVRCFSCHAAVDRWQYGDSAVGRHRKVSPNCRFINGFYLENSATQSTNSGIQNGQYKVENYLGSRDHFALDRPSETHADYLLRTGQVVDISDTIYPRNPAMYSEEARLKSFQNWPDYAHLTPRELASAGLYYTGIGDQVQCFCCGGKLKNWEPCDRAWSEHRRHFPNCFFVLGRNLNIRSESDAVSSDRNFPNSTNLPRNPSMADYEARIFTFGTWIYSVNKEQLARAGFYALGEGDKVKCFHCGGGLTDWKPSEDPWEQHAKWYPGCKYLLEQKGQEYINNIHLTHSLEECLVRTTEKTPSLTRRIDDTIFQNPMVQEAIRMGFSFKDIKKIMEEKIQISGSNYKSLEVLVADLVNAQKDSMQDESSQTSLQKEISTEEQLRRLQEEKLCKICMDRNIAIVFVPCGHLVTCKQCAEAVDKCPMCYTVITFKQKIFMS

SMILES	z-score [1]	z-score [2]	z-score [3]	z-score [4]	z-score [5]	z-score [6]	z-score [7]	z-score [8]	z-score [9]	z-score [10]	z-score [11]	z-score [12]	composite z-score [13]	z-score [14]	z-score [15]	z-score [16]	z-score [17]	composite z-score [18]	composite z-score [19]	composite z-score [20]
CC(C)CNC(=O)[C@@H]1c2ccccc2C(=O)N(Cc2ccc(OC(F)(F)F)cc2)[C@H]1c1ccc(CO)cc1	0.18	0.442	-0.201	0.351	2.64	1.08 (inactive)	0.417	-0.881	1.31 (inactive)	0.867	-1.78 (inactive)	1.33 (inactive)	-0.876 (inactive)	-2.73 (inactive)	1.38 (inactive)	1.5 (inactive)	1.13	0.205	0.0114 (inactive)	0.762
C=CCNC(=O)[C@H]1[C@@H]2C(=O)O[C@@H](c3ccccc3)[C@@H](c3ccccc3)N2[C@@H](c2ccc(OCCO)cc2)[C@]12C(=O)Nc1ccc(C#CCCO)cc12	2.12	1.05	0.416	0.364	0.355	0.815 (inactive)	-0.307	0.128	0.865 (inactive)	-0.0836	-0.0378 (inactive)	0.806 (inactive)	0.0436 (inactive)	1.25 (inactive)	0.645 (inactive)	0.499 (inactive)	1.28	-0.0371	0.331 (inactive)	0.81
COC(=O)C(CC#Cc1ccc2c(c1)[C@]1(C(=O)N2)[C@H](c2ccccc2OCCO)N2[C@H](c3ccccc3)[C@H](c3ccccc3)OC(=O)[C@H]2[C@@H]1C(=O)N1CCCCCCC1)C(=O)OC	1.89	-0.0172	0.578	-0.576	0.87	-0.239 (inactive)	-0.395	-1.32	1.9 (inactive)	0.0437	1.31 (inactive)	1.19 (inactive)	-2.8 (inactive)	1.23 (inactive)	0.723 (inactive)	-0.34 (inactive)	1.17	1.72	6.51 (inactive)	0.937
COC(=O)c1c(CC[C@@H](CO)NC(=O)Nc2ccc(OC)cc2)oc(C(=O)Cc2ccccc2)c1C(=O)OC	1.01	-0.255	-0.581	0.141	-0.115	0.695 (inactive)	-0.204	0.212	0.367 (inactive)	-0.325	-2.3 (inactive)	0.955 (inactive)	-1.09 (inactive)	1.22 (inactive)	1.46 (inactive)	0.987 (inactive)	0.173	-0.0525	0.684 (inactive)	0.678
CC(C)C(=C=CC[C@@H](O)c1ccc(CO)o1)CCO	-0.266	0.719	0.288	0.889	0.919	0.556 (inactive)	0.304	0.501	1.37 (inactive)	1.32	-1.13 (inactive)	1.07 (inactive)	-0.669 (inactive)	-0.332 (inactive)	2.09 (inactive)	1.39 (inactive)	1.18	-0.0036	0.676 (inactive)	-0.514
CCCCCCC#C[Si](O[C@H](c1ccccc1)c1cn(Cc2ccccc2)nn1)(C(C)C)C(C)C	0.28	-0.316	0.163	0.0412	6.57	2.09 (inactive)	0.548	-0.198	4.71 (inactive)	2.52	-0.382 (inactive)	2.12 (inactive)	0.337 (inactive)	-0.486 (inactive)	2.12 (inactive)	1.36 (inactive)	2.68	-0.0368	0.663 (inactive)	-0.15
CC(C)CCC[C@@H](C)[C@H]1CC[C@@]2(C)C3=C(CC[C@]12C)[C@@]1(C)CC[C@H](OC(=O)CCl)C(C)(C)C1CC3 (stereo not given in full)	0.155	1.17	0.405	0.895	1.58	-0.207 (inactive)	-0.493	1.07	0.96 (inactive)	1.16	-0.795 (inactive)	0.33 (inactive)	0.141 (inactive)	-0.249 (inactive)	2.93 (inactive)	1.59 (inactive)	0.444	0.106	0.133 (inactive)	0.174
CC(C)C[C@@H]1NC(=O)[C@@]23C(=O)N[C@@H](Cc4ccccc4)C2[C@H](C)[C@@]2(C)O[C@H]2C3/C=C/C/C=C\CNC(=O)[C@H](Cc2ccccc2)NC1=O (stereo not given in full)	1.14	0.331	0.0263	-0.928	1.42	0.868 (inactive)	-0.0886	0.851	0.703 (inactive)	0.182	-2.28 (inactive)	-0.295 (inactive)	0.113 (inactive)	-0.748 (inactive)	2.7 (inactive)	1.22 (inactive)	0.468	0.52	0.0183 (inactive)	0.789
C=CCOC(=O)[C@H]1[C@@H]2C(=O)O[C@@H](c3ccccc3)[C@@H](c3ccccc3)N2[C@@H](c2ccc(OCCOC(=O)[C@H]3C[C@H]4C(=O)N5CCC[C@H]5C(=O)N4[C@H]3c3cccc(OCCO)c3)cc2)[C@]12C(=O)Nc1ccccc12	1.19	-0.588	-1.73	0.791	-0.558	0.569 (inactive)	-0.585	-0.673	0.601 (inactive)	0.0928	0.22 (inactive)	1.26 (inactive)	0.493 (inactive)	1.16 (inactive)	0.971 (inactive)	0.184 (inactive)	1.37	0.298	1.33 (inactive)	0.809
